# From article PMC7862700, “An all-to-all approach to the identification of sequence-specific readers for epigenetic DNA modifications on cytosine”
# Tests used:
# Assay in all cases: DAPPL (digital affinity profiling via proximity ligation, sequencing); 10 mM Tris-HCl pH 7.5, 50 mM NaCl, 1 mM DTT, 4% glycerol, room temperature, 30 min; GST-TFs on glutathione beads, 16-mer random dsDNA library, 0.1% formaldehyde crosslink after washing; high values mean tight binding
# [1] = target: T1, FLI1 (Homo sapiens, UniProt Q01543 1-452); details: protein: recombinant; tags: N-terminal GST; dsDNA, one strand shown
# T1 sequence: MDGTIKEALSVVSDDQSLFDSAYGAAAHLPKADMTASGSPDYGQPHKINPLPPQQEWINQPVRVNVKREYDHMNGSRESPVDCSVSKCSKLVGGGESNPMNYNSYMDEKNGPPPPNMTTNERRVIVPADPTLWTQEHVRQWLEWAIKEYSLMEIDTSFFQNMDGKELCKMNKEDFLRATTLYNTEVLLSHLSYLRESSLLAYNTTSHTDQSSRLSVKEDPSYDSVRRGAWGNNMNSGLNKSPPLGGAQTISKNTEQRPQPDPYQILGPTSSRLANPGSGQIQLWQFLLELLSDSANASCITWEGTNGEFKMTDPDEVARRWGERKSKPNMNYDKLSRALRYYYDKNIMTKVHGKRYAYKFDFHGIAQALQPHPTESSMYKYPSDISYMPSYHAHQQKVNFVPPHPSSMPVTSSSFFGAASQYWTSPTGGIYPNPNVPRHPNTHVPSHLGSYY
# Method in brief: (§1)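 Binding signal is defined as a hexamer's read frequency for one factor over its frequency for the tag-only sample. To obtain reads, GST-fused human transcription factors were expressed in yeast, captured on glutathione beads, barcoded with DNA and pooled with that sample. Pools met 200 nmole of a 16-mer random double-stranded DNA library in Tris/NaCl/DTT/glycerol buffer for 30 min at room temperature before washing, 0.1% formaldehyde crosslinking, proximity ligation (BsaI/T4 ligase, 1 h, 37 °C), PCR and Illumina NextSeq500 sequencing.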
# [2] = target: T2, ELK1 (Homo sapiens, UniProt P19419 1-428); details: protein: recombinant; tags: N-terminal GST; dsDNA, one strand shown
# T2 sequence: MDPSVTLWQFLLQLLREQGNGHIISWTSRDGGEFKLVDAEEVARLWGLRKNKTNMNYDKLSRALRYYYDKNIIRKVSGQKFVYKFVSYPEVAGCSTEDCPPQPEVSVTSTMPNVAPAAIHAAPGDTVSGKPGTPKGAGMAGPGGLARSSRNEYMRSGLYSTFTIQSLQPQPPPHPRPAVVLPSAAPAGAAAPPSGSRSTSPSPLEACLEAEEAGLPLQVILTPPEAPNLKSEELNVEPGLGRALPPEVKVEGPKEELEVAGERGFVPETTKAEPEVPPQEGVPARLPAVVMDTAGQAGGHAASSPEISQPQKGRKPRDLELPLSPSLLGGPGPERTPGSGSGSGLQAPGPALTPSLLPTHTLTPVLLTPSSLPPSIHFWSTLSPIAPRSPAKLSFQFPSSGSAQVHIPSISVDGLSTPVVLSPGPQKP
# Method in brief: as §1
# [3] = target: T3, GABPA (Homo sapiens, UniProt Q06546 1-454); details: protein: recombinant; tags: N-terminal GST; dsDNA, one strand shown
# T3 sequence: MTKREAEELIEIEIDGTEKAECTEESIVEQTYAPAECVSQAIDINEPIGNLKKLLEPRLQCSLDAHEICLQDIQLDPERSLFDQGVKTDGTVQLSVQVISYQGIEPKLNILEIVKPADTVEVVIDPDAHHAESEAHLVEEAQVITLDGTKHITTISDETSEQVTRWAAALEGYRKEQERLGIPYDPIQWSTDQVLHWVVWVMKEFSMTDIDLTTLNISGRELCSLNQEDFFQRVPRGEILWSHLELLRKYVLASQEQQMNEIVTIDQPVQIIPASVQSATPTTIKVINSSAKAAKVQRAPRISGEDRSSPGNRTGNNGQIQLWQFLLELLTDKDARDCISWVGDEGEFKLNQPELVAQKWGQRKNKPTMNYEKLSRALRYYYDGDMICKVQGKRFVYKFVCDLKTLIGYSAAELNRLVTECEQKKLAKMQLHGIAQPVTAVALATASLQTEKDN
# Method in brief: as §1
# [4] = target: T4, ERG (Homo sapiens, UniProt P11308 1-479); details: protein: recombinant; tags: N-terminal GST; dsDNA, one strand shown
# T4 sequence: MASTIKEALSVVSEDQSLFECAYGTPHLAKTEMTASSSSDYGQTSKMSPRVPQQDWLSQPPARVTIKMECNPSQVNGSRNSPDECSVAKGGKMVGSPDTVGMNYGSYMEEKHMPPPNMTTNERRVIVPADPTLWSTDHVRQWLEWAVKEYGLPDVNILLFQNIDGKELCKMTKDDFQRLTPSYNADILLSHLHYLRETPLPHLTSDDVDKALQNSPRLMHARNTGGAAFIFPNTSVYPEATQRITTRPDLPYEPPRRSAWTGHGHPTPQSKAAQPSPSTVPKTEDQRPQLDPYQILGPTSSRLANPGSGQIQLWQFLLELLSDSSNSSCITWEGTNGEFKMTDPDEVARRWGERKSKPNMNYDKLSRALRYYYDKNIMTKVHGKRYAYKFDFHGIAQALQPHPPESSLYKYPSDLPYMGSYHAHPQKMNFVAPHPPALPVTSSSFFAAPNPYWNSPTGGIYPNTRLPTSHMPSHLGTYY
# Method in brief: as §1
# [5] = target: ELF1 (Homo sapiens, UniProt P32519 1-619); details: protein: recombinant; tags: N-terminal GST; dsDNA, one strand shown
# Method in brief: as §1
# [6] = target: T5, EHF (Homo sapiens, UniProt Q9NZC4 1-300); details: protein: recombinant; tags: N-terminal GST; dsDNA, one strand shown
# T5 sequence: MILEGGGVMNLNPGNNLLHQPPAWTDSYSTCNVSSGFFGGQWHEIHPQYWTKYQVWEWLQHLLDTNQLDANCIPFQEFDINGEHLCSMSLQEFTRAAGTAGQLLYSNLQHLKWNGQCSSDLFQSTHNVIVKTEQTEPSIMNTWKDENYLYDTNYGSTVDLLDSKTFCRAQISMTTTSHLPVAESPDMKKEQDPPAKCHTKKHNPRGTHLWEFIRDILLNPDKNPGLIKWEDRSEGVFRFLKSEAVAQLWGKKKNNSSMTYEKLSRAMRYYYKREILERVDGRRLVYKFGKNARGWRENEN
# Method in brief: as §1
# [7] = target: SPI1 (Homo sapiens, UniProt P17947 1-270); details: protein: recombinant; tags: N-terminal GST; dsDNA, one strand shown
# Method in brief: as §1
# [8] = target: SPIB (Homo sapiens, UniProt Q01892 1-262); details: protein: recombinant; tags: N-terminal GST; dsDNA, one strand shown
# Method in brief: as §1
# [9] = target: T6, ELK3 (Homo sapiens, UniProt P41970 1-407); details: protein: recombinant; tags: N-terminal GST; dsDNA, one strand shown
# T6 sequence: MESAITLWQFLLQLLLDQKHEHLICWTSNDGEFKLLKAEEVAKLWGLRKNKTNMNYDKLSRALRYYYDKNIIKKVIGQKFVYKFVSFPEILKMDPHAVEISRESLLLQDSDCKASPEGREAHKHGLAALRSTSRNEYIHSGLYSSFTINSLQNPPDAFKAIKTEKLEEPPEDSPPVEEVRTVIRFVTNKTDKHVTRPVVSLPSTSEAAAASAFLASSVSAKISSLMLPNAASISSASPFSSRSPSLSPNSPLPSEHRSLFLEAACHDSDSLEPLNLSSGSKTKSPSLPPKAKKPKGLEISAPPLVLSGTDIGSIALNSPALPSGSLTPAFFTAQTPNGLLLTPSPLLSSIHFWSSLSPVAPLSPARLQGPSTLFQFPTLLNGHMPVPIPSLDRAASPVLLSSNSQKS
# Method in brief: as §1
# [10] = target: T7, FEV (Homo sapiens, UniProt Q99581 1-238); details: protein: recombinant; tags: N-terminal GST; dsDNA, one strand shown
# T7 sequence: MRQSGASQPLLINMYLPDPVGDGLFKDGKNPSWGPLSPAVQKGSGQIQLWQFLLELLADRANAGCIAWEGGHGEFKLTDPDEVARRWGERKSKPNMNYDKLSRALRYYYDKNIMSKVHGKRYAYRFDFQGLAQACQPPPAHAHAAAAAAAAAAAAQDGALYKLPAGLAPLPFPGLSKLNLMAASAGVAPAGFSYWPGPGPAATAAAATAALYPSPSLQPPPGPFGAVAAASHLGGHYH
# Method in brief: as §1
# [11] = target: ETV5 (Homo sapiens, UniProt P41161 1-510); details: protein: recombinant; tags: N-terminal GST; dsDNA, one strand shown
# Method in brief: as §1
# [12] = target: HSF1 (Homo sapiens, UniProt Q00613 1-529); details: protein: recombinant; tags: N-terminal GST; chain copies: 3; dsDNA, one strand shown
# Method in brief: as §1
# [13] = target: T8, SPIC (Homo sapiens, UniProt Q8N5J4 1-248); details: protein: recombinant; tags: N-terminal GST; dsDNA, one strand shown
# T8 sequence: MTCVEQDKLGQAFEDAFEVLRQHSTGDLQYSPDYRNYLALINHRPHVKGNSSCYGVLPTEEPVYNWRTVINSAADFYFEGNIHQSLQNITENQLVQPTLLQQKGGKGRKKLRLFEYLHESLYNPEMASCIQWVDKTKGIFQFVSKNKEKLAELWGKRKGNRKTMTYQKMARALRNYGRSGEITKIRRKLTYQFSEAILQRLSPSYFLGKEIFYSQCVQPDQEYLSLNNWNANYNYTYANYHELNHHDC
# Method in brief: as §1
# [14] = target: ELF4 (Homo sapiens, UniProt Q99607 1-663); details: protein: recombinant; tags: N-terminal GST; dsDNA, one strand shown
# Method in brief: as §1
# [15] = target: T9, ELK4 (Homo sapiens, UniProt P28324-2 1-405); details: protein: recombinant; tags: N-terminal GST; dsDNA, one strand shown
# T9 sequence: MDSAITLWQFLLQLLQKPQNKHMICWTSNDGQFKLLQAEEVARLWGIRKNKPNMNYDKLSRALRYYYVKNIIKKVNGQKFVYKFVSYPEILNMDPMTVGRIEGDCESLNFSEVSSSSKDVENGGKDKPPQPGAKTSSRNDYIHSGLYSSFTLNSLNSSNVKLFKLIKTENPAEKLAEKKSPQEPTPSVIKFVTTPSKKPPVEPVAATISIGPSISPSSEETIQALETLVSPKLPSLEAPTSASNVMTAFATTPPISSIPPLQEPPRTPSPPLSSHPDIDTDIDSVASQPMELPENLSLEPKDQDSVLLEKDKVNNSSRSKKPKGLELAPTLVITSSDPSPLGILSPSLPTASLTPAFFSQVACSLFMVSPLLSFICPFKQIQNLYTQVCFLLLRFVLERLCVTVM
# Method in brief: as §1
# [16] = target: T10, ETV2 (Homo sapiens, UniProt O00321 1-342); details: protein: recombinant; tags: N-terminal GST; dsDNA, one strand shown
# T10 sequence: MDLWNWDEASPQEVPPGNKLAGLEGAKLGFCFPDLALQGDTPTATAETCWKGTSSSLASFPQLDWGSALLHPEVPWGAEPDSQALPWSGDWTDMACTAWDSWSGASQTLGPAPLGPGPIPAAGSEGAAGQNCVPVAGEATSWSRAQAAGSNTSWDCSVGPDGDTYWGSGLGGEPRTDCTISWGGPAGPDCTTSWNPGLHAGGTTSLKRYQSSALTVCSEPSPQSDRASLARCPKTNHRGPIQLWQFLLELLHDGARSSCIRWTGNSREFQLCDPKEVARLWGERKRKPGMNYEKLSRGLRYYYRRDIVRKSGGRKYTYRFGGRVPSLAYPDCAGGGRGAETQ
# Method in brief: as §1
# [17] = target: T11, ELF3 (Homo sapiens, UniProt P78545 1-371); details: protein: recombinant; tags: N-terminal GST; dsDNA, one strand shown
# T11 sequence: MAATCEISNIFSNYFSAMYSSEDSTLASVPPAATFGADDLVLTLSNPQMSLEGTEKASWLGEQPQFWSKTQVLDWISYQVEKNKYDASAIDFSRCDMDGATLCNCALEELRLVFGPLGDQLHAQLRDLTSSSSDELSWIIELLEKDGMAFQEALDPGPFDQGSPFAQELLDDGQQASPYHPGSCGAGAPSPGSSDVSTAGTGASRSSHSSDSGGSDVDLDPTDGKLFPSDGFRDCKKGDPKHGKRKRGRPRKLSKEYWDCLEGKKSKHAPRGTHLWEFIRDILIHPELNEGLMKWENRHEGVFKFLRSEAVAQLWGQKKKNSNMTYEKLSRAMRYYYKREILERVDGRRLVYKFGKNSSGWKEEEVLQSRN
# Method in brief: as §1
# [18] = target: CRX (Homo sapiens, UniProt O43186 1-299); details: protein: recombinant; tags: N-terminal GST; dsDNA, one strand shown
# Method in brief: as §1
# [19] = target: ETV1 (Homo sapiens, UniProt P50549 1-477); details: protein: recombinant; tags: N-terminal GST; dsDNA, one strand shown
# Method in brief: as §1
# ELF4, sequence (Q99607 whole entry): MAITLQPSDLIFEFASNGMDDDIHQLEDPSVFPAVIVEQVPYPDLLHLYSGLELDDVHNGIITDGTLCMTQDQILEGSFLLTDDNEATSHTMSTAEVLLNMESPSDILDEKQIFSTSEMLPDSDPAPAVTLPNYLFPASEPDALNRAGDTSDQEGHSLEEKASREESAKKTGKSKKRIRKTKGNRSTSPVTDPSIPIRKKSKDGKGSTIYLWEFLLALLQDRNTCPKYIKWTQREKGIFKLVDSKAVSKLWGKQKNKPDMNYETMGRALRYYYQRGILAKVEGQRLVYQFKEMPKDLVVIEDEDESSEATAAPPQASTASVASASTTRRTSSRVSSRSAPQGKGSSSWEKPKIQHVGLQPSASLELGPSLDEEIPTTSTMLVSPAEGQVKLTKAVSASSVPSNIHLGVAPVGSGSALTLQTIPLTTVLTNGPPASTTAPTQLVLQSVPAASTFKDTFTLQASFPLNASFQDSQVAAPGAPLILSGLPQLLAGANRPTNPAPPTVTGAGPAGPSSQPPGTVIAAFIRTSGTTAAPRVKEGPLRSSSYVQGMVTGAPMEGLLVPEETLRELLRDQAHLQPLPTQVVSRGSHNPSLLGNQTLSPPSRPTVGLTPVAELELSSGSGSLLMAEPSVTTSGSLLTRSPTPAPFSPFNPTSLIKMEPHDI
# SPIB, sequence (Q01892 whole entry): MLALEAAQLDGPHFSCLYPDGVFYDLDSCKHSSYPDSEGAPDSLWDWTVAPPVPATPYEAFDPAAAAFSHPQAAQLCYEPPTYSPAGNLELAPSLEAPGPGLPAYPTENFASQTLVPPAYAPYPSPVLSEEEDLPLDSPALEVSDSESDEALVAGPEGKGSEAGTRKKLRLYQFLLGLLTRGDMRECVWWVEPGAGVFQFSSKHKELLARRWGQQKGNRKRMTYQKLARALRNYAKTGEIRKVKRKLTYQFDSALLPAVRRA
# CRX, sequence (O43186 whole entry): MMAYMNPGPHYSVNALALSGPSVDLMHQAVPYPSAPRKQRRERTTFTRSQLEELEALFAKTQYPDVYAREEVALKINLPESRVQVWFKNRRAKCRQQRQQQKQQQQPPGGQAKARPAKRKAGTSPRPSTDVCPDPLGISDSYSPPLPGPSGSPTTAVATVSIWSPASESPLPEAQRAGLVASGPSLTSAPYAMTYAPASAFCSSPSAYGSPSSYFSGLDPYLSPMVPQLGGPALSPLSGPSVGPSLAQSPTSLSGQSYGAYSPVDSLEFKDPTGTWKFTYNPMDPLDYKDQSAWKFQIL
# ETV1, sequence (P50549 whole entry): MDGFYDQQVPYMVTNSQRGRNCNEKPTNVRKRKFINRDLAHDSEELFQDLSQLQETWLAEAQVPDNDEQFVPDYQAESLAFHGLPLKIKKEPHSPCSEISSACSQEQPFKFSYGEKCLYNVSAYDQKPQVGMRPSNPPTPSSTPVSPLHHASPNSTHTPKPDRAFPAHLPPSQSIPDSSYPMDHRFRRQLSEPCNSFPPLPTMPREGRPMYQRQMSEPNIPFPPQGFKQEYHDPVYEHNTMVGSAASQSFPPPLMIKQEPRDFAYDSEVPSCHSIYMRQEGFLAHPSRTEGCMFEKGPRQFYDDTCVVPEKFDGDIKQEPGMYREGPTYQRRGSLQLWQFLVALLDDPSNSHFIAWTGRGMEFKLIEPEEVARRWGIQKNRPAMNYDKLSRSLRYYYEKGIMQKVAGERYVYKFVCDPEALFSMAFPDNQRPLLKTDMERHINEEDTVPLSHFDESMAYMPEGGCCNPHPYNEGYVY
# ETV5, sequence (P41161 whole entry): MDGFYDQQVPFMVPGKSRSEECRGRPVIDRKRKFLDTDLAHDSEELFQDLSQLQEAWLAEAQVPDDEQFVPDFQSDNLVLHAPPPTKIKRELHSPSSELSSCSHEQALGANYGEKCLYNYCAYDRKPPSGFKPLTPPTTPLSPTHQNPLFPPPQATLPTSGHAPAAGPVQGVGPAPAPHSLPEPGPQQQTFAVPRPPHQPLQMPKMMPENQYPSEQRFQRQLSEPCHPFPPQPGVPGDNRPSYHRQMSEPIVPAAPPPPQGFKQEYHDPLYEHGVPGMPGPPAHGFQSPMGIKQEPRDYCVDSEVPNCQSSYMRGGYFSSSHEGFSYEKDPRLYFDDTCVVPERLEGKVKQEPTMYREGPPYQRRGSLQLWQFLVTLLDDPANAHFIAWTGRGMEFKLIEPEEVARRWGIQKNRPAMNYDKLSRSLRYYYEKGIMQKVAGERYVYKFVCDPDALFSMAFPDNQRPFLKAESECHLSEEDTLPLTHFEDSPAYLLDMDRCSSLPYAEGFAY
# HSF1, sequence (Q00613 whole entry): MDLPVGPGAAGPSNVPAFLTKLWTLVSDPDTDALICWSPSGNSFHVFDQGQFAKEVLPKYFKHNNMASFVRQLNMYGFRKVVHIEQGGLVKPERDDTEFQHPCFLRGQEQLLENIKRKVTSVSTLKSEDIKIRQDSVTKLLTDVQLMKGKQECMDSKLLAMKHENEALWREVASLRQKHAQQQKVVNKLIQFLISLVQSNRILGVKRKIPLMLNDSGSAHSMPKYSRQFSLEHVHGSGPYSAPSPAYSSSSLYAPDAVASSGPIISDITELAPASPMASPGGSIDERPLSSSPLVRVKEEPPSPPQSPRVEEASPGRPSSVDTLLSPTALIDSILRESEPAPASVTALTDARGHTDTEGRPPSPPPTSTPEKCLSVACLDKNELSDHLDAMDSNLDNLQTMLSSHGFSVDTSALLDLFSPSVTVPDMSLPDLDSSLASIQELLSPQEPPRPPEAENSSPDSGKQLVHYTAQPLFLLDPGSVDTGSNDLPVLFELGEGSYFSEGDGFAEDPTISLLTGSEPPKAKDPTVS
# ELF1, sequence (P32519 whole entry): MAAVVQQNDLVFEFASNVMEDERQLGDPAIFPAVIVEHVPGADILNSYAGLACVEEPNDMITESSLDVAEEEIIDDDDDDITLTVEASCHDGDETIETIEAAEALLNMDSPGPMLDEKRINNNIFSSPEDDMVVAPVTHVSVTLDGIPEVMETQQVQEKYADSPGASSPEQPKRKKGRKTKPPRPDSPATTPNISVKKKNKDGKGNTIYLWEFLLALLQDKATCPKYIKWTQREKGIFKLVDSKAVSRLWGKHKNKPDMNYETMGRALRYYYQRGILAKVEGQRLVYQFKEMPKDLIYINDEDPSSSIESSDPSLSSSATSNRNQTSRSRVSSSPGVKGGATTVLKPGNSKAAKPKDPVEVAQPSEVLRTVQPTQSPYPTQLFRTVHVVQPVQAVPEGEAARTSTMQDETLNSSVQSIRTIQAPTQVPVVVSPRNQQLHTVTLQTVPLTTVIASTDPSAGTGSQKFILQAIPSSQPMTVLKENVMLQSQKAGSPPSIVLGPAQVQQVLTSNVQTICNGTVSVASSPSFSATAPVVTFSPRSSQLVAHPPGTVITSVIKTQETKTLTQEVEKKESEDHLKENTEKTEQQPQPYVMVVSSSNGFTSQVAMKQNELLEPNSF
sequence,measurement,setting,value
TAAAAG,binding signal,[1],"1.12 fold enrichment (6-mer frequency, TF over GST control)"
same,binding signal,[2],"1.18 fold enrichment (6-mer frequency, TF over GST control)"
same,binding signal,[3],"1.24 fold enrichment (6-mer frequency, TF over GST control)"
same,binding signal,[4],"1.1 fold enrichment (6-mer frequency, TF over GST control)"
same,binding signal,[5],"1.12 fold enrichment (6-mer frequency, TF over GST control)"
same,binding signal,[6],"1.16 fold enrichment (6-mer frequency, TF over GST control)"
same,binding signal,[7],"1.31 fold enrichment (6-mer frequency, TF over GST control)"
same,binding signal,[8],"1.18 fold enrichment (6-mer frequency, TF over GST control)"
same,binding signal,[9],"1.15 fold enrichment (6-mer frequency, TF over GST control)"
same,binding signal,[10],"1.08 fold enrichment (6-mer frequency, TF over GST control)"
same,binding signal,[11],"1.19 fold enrichment (6-mer frequency, TF over GST control)"
same,binding signal,[12],"1.43 fold enrichment (6-mer frequency, TF over GST control)"
same,binding signal,[13],"1.14 fold enrichment (6-mer frequency, TF over GST control)"
same,binding signal,[14],"1.17 fold enrichment (6-mer frequency, TF over GST control)"
same,binding signal,[15],"1.2 fold enrichment (6-mer frequency, TF over GST control)"
same,binding signal,[16],"1.22 fold enrichment (6-mer frequency, TF over GST control)"
same,binding signal,[17],"1.21 fold enrichment (6-mer frequency, TF over GST control)"
same,binding signal,[18],"1.72 fold enrichment (6-mer frequency, TF over GST control)"
same,binding signal,[19],"1.18 fold enrichment (6-mer frequency, TF over GST control)"
